In the library only some 4.4% were active in any assay of this set; here they are far more common.
TRHR enhancer = qHTS for Small Molecule Agonists and Allosteric Enhancers of Human TRH Receptor: Primary Screen for Enhancers; Thyrotropin-releasing hormone receptor (Homo sapiens), P34981; enhancement, % at 2 µM; actives 0.66% (n = 360,000); AID 493056, 2011; TRHR cells, fluo-8 calcium fluorescence, EC20 TRH enhancement; in the data active means enhancement above about 30%; further: 0% is about no effect
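TRHR-expressing cells loaded with fluo-8 calcium dye were read kinetically (ex 480/em 530) during compound addition, then stimulated with an EC20 of TRH (10 nM final). Enhancement of the Gq-mediated intracellular calcium response was scored.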
D1 agonist = Allosteric Agonists of the Human D1 Dopamine Receptor: qHTS; D(1A) dopamine receptor (Homo sapiens), P21728; HEK293 T-REx D1 cells, calcium flux, agonist mode; activation, % at 2 µM; actives 1% (n = 360,000); AID 504660, 2011; further: 0% is about no effect
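Inducible HEK293 T-REx D1 cells, force-coupled to calcium signalling, were plated at 4000 cells/well with tetracycline and held overnight at 30 C. After no-wash calcium dye loading, compound-evoked calcium rise over 180 s flagged agonists.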
TRHR ag = qHTS for Small Molecule Agonists and Allosteric Enhancers of Human TRH Receptor: Primary Screen for Agonists. Thyrotropin-releasing hormone receptor (Homo sapiens), P34981. activation, % at 2 µM. actives 0.18% (n = 360,000). TRHR cells, calcium flux fluo-8, FDSS agonist mode; further: 0% is about no effect
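Read-out: compound-evoked intracellular calcium rise in TRHR cells, fluo-8 dye, kinetic FDSS fluorescence at 1 s/cycle following a 10-cycle baseline. Cells cultured overnight before dye loading (30 min–1.5 h, RT).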
D1 potentiator = Potentiators of Human D1 Dopamine Receptor: qHTS. D(1A) dopamine receptor (Homo sapiens), P21728. actives 0.036% (n = 360,000). AID 504651, 2011. HEK293 TREx D1 cells, calcium flux, dopamine EC20 potentiation. potentiation, % at 10 µM; in the data active means potentiation above about 30%; further: 0% is about no effect
D1 antagonist = Antagonist of Human D 1 Dopamine Receptor: qHTS. HEK293 TREx D1 cells, calcium flux, dopamine EC80; active compounds read low. AID 504652, 2011. actives 3.2% (n = 360,000). activity change, negative = inhibition, % at 10 µM. D(1A) dopamine receptor (Homo sapiens), P21728; in the data active means activity change below about -30%; further: on the % scale 0 is the no-effect control and ±100 the full control effect
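Tetracycline-induced HEK293 Trex D1 cells, force-coupled to calcium, dye-loaded; compounds added and read 180 s, then EC80 dopamine added and calcium flux tracked kinetically another 180 s.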
USP1 inh = Inhibitors of USP1/UAF1: Primary Screen; Ubiquitin carboxyl-terminal hydrolase 1 (Homo sapiens), O94782; recombinant USP1/UAF1, Ub-Rhodamine cleavage fluorescence; Potency, µM (top dose mostly 57.1 µM), for the others: at the highest dose activity change, negative = inhibition, most hits filed as inhibitors; actives 0.23% (n = 390,000); AID 743255, 2014; active means well fitted inhibition curve with a large enough effect; inconclusive means small, poorly fitted or top-dose-only effect; inactive means no such curve, though single readings can be large or run the other way; further: potency means the concentration at half of the fitted maximal effect; on the % scale 0 is the no-effect control and ±100 the full control effect; nearly all actives have a fitted effect of over 60% in size
Target sequence (O94782 whole entry, looked up): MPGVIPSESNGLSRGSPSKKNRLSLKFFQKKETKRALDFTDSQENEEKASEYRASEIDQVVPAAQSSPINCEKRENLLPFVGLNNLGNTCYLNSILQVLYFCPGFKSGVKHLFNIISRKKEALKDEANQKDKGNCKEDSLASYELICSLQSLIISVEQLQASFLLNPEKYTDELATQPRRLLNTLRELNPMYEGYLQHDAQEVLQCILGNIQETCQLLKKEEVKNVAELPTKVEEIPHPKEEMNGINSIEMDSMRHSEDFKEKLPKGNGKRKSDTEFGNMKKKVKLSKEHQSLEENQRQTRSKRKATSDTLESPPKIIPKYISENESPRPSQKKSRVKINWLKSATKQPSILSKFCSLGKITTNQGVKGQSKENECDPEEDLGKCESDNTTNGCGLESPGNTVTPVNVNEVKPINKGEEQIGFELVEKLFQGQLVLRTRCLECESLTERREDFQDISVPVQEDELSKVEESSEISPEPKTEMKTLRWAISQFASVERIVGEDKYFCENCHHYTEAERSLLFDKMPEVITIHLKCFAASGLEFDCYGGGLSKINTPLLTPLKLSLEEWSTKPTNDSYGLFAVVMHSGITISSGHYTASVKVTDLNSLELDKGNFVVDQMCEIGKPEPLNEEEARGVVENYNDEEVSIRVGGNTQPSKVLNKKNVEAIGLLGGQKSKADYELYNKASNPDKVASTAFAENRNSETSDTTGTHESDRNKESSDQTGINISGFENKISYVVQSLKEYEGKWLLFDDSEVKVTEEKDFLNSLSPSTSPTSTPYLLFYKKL
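Step one: compound is pinned into 1nM USP1/UAF1 in HEPES pH 7.8 buffer with TCEP. Step two: 15 min room-temperature incubation. Step three: Ub-Rho (150nM final) starts cleavage, tracked by fluorescence over six one-minute reads.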
Numbers without * were called inactive; ? = inconclusive; . = not tested or not shown; ! = not active in a repeat. Unless noted, no stated cut-off is given here; in the data, active means activation above about 30%; inactive means the rest.

SMILES | TRHR enhancer | D1 agonist | TRHR ag | D1 potentiator | D1 antagonist | USP1 inh
CCOC(=O)C1=C(N)Oc2c(oc(CO)cc2=O)C1c1c(F)cccc1Cl (configuration not stated) | 8.3 | 0.3 | -0.9 | 2.3 | -63.7* | -8.9%
COC(=O)C1=CN(Cc2ccc(F)cc2)C=C(C(=O)OC)C1c1cc(OC)c(OC)c(OC)c1 | -1.3 | 0.1 | -0.1 | -8.4 | -40.9* | ?
Cc1cc(C(=O)NCc2ccccc2Cl)n(-c2ccccc2)n1 | -4.7 | 0.5 | 0.1 | -3.5 | -37.7* | -19.0%
COc1cn(-c2ccccc2)nc1C(=O)Nc1ccccc1 | -1.2 | 0.9 | -1.0 | -4.2 | 2.1 | -17.0%
CCCCC(=O)Nc1nc(C)c(C(C)=O)s1 | 4.5 | 3.0 | -0.1 | . | -49.8* | -17.6%
O=C(CC1SC(=O)N(c2ccccc2)C1=O)Nc1ccccc1 (configuration not stated) | -4.9 | 2.9 | 0.0 | -1.9 | -5.7 | -13.4%
COc1ccccc1-c1ccc(/C=C2\C=CC(=O)O2)o1 | 4.2 | 291.5* | 73.0* | 5.2 | -5.0 | ?
Cc1csc2ncc(C(=O)NCc3ccc4c(c3)OCO4)c(=O)n12 | -24.1 | 3.6 | 0.4 | -5.8 | 2.5 | -13.8%
CCN(C(=O)CCc1nc(-c2ccc(OC)cc2)no1)c1cc(OC)ccc1OC | -4.4 | 29.7 | 0.1 | -4.5 | -49.0* | -7.5%
CNC(=O)c1cn(-c2ccccc2)c(=O)c2ccccc12 | -5.2 | -0.1 | -0.3 | -10.6 | -73.3* | -3.2%
COc1ccccc1CNC(=O)c1cnc2sccn2c1=O | -4.8 | 2.8 | 1.1 | -11.6 | -39.6* | -13.4%
N#Cc1ccc(NC(=O)Nc2ccc(Cl)cc2)cc1 | -7.3 | 31.0* | 3.4 | -10.8 | -41.3* | -18.0%
O=C(Oc1cc(-c2ccccc2)no1)c1ccc(F)cc1 | -3.3 | 0.9 | -0.5 | 0.1 | -46.6* | -7.5%
COc1cccc(CNC(=O)CCc2nnc3n(CC(C)C)c(=O)c4ccccc4n23)c1 | -1.3 | -0.2 | -0.1 | -2.6 | 18.0 | ?
O=C(CNS(=O)(=O)c1ccc(Br)s1)N1CCN(c2ccc(F)cc2)CC1 | 10.0 | 4.7 | -0.8 | -6.7 | -51.4*! | -19.6%
Cc1ccc(S(=O)(=O)N2CCOCC2)cc1NC(=O)C1=NN(c2ccccc2)C(=O)CC1 | -5.5 | 1.7 | 0.1 | -4.2 | 2.5 | -17.9%
CCCC(CCC)C(=O)Nc1cc(-c2cn3cccnc3n2)ccc1OC | -2.2 | -0.4 | -0.6 | -2.5 | -2.8 | -10.4%
CC(=O)Nc1ccc(S(=O)(=O)Nc2ccc3c(c2)OCCO3)cc1Cl | -6.6 | 13.3 | 0.7 | -11.0 | -31.2* | -25.2%
O=[N+]([O-])c1cccc(-c2csc(Nc3ccccc3)n2)c1 | -10.5 | 3.6 | 1.8 | -11.7 | -30.4* | -5.7%
CCC12CN3CC(CC)(CN(C1)C3c1cc(Br)ccc1OC)C2=O (configuration not stated) | 1.7 | -0.7 | -0.1 | -3.0 | 10.6 | -26.2%
COc1ccc(NC(=O)C2CCCN(CCCc3ccccc3)C2)cc1OCC(C)C (configuration not stated) | 7.2 | 90.0* | -0.4 | -6.1 | -2.9 | -2.4%
COc1ccc(OCCn2c(=N)n(CCO)c3ccccc32)cc1 | 0.1 | 3.9 | 1.3 | -3.9 | 12.3 | -5.3%
Cc1cc2n(n1)CCCN2C(=O)Nc1cccc(C)c1C | 1.7 | 1.9 | 0.5 | 1.4 | 2.6 | 6.2%
CCN1C(=O)N[C@@H](CCc2ccccc2)C(C(C)=O)=C1C | . | . | . | . | . | 4.7%
CCN(CC)c1ccc(/C=C/C(=O)c2ccc(Br)cc2)cc1 | -1.4 | 425.5* | 166.0* | -7.7 | -67.4* | 28.2µM*
SMILES | TRHR enhancer | D1 agonist | TRHR ag | D1 potentiator | D1 antagonist | USP1 inh
Cc1cc(C(=O)Cn2nnc3ccccc3c2=O)c(C)n1-c1ccccc1F | -1.2 | 3.0 | -0.9 | 25.0 | -53.3* | 5.2%
CC1=C(c2ccc(C)c(C)c2)S(=O)(=O)N=C1N1CCC(C(=O)NC(C)c2ccccc2)CC1 (configuration not stated) | 4.4 | 2.1 | 0.0 | -6.3 | -75.4* | -7.0%
CCc1nn2c(=O)cc(COC(=O)c3cccc(NC(=O)CCc4ccccc4)c3)nc2s1 | -4.2 | -2.0 | -0.4 | -0.4 | 3.4 | -11.8%
Cc1c(CCOC(=O)C23CC4CC(CC(C4)C2)C3)sc[n+]1CC#N | 40.6* | 4.6 | 0.4 | -3.9 | 0.1 | 0.0%
CCn1c(CN2CCN(c3cccc(Cl)c3)CC2)nc2c1c(=O)[nH]c(=O)n2C | 11.2 | 0.6 | -1.9 | 0.2 | -2.3 | -8.1%
COc1cc(Nc2ncc3c(n2)CCN(Cc2ccc(OC(C)C)c(OC)c2)C3)cc(OC)c1 | -4.5 | -0.1 | -1.2 | 1.4 | 3.3 | -22.5%
CCOc1ccc(-c2cc(C(=O)NCCc3ccc(C)cc3)c3ccccc3n2)cc1 | -9.3 | -0.7 | 1.1 | 2.5 | -0.1 | -35.5%
COc1ccc(-c2cc(C(C)=O)c(C)n2CCC(=O)Nc2ccc(C(F)(F)F)cc2)cc1 | 2.4 | 7.5 | 0.7 | -6.0 | 14.9 | -9.8%
Cc1oc(-c2cccc(Cl)c2)nc1CN1CCC(C(=O)NCCCN2CCN(c3ccc(F)cc3)CC2)CC1 | 0.5 | 16.2 | -0.4 | -4.5 | -14.6 | 6.0%
O=S(=O)(c1ccccc1)c1nnn2c1nc(NCc1ccccc1)c1sccc12 | -3.3 | 4.1 | 0.9 | -0.9 | 4.8 | -0.7%
CC(=O)Nc1ccc(NC(=O)c2ccc(-c3ccccc3Cl)o2)cc1 | 33.1* | 3.9 | 0.4 | -6.3 | 6.3 | -14.5%
Cc1c(C(=O)Nc2cccc(C(F)(F)F)c2)sc2nc3n(c(=O)c12)CCCC3 | 22.6 | 36.5* | 11.2 | -1.3 | 6.6 | ?
Cc1ccc(-c2ccc(/C=C(\C#N)C(N)=S)n2C)cc1 | 8.6 | 4.8 | -1.0 | -5.2 | -51.1* | 5.4%
Cc1ccc(OCCCCn2cnc3ccccc32)cc1 | 11.4 | 11.9 | -0.4 | -2.6 | -36.6* | -8.0%
CCc1ccc2oc(C(=O)NCCc3ccc(OC)c(OC)c3)cc(=O)c2c1 | 0.9 | 9.6 | -0.8 | -1.4 | -12.6 | -14.2%
COc1ccc(-c2nc3cc(NC(=O)Cc4ccc(Cl)cc4)ccc3o2)cc1OC | -4.0 | -1.0 | 0.6 | -0.3 | -15.3 | ?
COc1cccc(N2CC(NC(=O)c3ccc4c(c3)OCO4)CC2=O)c1 (configuration not stated) | 1.9 | -3.2 | -0.2 | -1.6 | . | ?
